# Measured values published in PMC7862700, “An all-to-all approach to the identification of sequence-specific readers for epigenetic DNA modifications on cytosine”.
# Target: T1, ERF (Homo sapiens, UniProt P50548 1-548)
# T1 sequence: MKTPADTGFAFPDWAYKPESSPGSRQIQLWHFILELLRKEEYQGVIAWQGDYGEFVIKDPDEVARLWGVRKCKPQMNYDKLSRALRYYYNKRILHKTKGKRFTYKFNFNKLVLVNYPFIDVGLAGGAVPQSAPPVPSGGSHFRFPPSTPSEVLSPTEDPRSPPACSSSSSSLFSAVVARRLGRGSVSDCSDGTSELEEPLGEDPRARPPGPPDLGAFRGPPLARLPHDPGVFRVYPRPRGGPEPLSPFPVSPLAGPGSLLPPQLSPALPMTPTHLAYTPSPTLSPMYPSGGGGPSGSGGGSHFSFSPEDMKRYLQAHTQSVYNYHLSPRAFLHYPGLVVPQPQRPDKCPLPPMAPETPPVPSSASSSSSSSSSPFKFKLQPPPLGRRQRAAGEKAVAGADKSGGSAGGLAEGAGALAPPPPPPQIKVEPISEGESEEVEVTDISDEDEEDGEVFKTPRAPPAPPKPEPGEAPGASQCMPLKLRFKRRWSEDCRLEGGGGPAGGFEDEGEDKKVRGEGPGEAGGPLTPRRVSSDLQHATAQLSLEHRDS
# Assay: DAPPL (digital affinity profiling via proximity ligation, sequencing); 10 mM Tris-HCl pH 7.5, 50 mM NaCl, 1 mM DTT, 4% glycerol, room temperature, 30 min; GST-TFs on glutathione beads, 16-mer random dsDNA library, 0.1% formaldehyde crosslink after washing; high values mean tight binding
# Settings: protein: recombinant; tags: N-terminal GST; dsDNA, one strand shown
# How it was run: (§1)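 Pools were built from human transcription factors expressed in yeast as GST fusions, captured on glutathione beads and DNA-barcoded, along with a tag-only sample. Incubation with 200 nmole of a 16-mer random double-stranded DNA library lasted 30 min at room temperature in Tris/NaCl/DTT/glycerol buffer, and was followed by washing, 0.1% formaldehyde crosslinking, proximity ligation, PCR amplification and Illumina NextSeq500 sequencing. Binding signal is the quotient of each hexamer's read frequency for a factor and its frequency for the tag-only sample.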
row,Sequence,binding signal
1,AACACG,"1.14 fold enrichment (6-mer frequency, TF over GST control)"
2,ACTTAC,"1.08 fold enrichment (6-mer frequency, TF over GST control)"
3,CTGGAC,"1.03 fold enrichment (6-mer frequency, TF over GST control)"
4,TGCCTT,"1.24 fold enrichment (6-mer frequency, TF over GST control)"
5,ATGGGC,"1.17 fold enrichment (6-mer frequency, TF over GST control)"
6,CACACA,"1.16 fold enrichment (6-mer frequency, TF over GST control)"
7,TCCCTG,"1.29 fold enrichment (6-mer frequency, TF over GST control)"
8,ACCCTC,"1.19 fold enrichment (6-mer frequency, TF over GST control)"
9,ACTCCC,"1.44 fold enrichment (6-mer frequency, TF over GST control)"
10,CCGATC,"1.17 fold enrichment (6-mer frequency, TF over GST control)"
11,GTTTTG,"1.25 fold enrichment (6-mer frequency, TF over GST control)"
12,AACAAG,"1.19 fold enrichment (6-mer frequency, TF over GST control)"
13,TGGCAG,"1.11 fold enrichment (6-mer frequency, TF over GST control)"
14,CTTCTA,"1.5 fold enrichment (6-mer frequency, TF over GST control)"
15,AAGAAT,"1.2 fold enrichment (6-mer frequency, TF over GST control)"
16,GTAATC,"1.08 fold enrichment (6-mer frequency, TF over GST control)"
17,GTCTCT,"1.16 fold enrichment (6-mer frequency, TF over GST control)"
18,ATTTGT,"1.34 fold enrichment (6-mer frequency, TF over GST control)"
19,GTAGCA,"1.22 fold enrichment (6-mer frequency, TF over GST control)"
20,TTGCTA,"1.37 fold enrichment (6-mer frequency, TF over GST control)"

row,Sequence,binding signal
1,GACATC,"1.22 fold enrichment (6-mer frequency, TF over GST control)"
2,CACTTG,"1.41 fold enrichment (6-mer frequency, TF over GST control)"
3,TGACAC,"1.3 fold enrichment (6-mer frequency, TF over GST control)"
4,CGCCGC,"1.2 fold enrichment (6-mer frequency, TF over GST control)"
5,GTCCTT,"1.14 fold enrichment (6-mer frequency, TF over GST control)"
6,GATGTC,"1.29 fold enrichment (6-mer frequency, TF over GST control)"
7,GCAACT,"1.07 fold enrichment (6-mer frequency, TF over GST control)"
8,TACGTC,"1.08 fold enrichment (6-mer frequency, TF over GST control)"
9,TAACTT,"1.32 fold enrichment (6-mer frequency, TF over GST control)"
10,ATCCAC,"1.27 fold enrichment (6-mer frequency, TF over GST control)"
11,AGTTCC,"1.73 fold enrichment (6-mer frequency, TF over GST control)"
12,TCTGTT,"1.43 fold enrichment (6-mer frequency, TF over GST control)"
13,ACATTG,"1.26 fold enrichment (6-mer frequency, TF over GST control)"
14,CCGAGC,"1.17 fold enrichment (6-mer frequency, TF over GST control)"
15,CCGGAC,"1.4 fold enrichment (6-mer frequency, TF over GST control)"
16,CCCCAC,"1.14 fold enrichment (6-mer frequency, TF over GST control)"
17,TCCCAA,"1.34 fold enrichment (6-mer frequency, TF over GST control)"
18,AAGTAG,"1.22 fold enrichment (6-mer frequency, TF over GST control)"
19,CTTTAG,"1.16 fold enrichment (6-mer frequency, TF over GST control)"

# Target: T2, ETV3L (Homo sapiens, UniProt Q6ZN32 1-361)
# T2 sequence: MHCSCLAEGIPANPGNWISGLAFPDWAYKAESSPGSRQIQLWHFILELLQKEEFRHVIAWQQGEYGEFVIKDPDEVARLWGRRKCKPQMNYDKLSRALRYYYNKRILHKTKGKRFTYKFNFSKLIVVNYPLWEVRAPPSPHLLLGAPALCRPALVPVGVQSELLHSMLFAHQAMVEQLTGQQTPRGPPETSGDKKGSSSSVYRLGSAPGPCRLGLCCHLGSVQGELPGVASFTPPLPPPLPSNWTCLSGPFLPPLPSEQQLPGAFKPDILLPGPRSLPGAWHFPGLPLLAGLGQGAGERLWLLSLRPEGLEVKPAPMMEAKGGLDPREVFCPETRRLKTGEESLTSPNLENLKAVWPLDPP
# Assay: as above
# Settings: protein: recombinant; tags: N-terminal GST; dsDNA, one strand shown
# How it was run: as §1
row,Sequence,binding signal
1,AACACG,"1.15 fold enrichment (6-mer frequency, TF over GST control)"
2,ACTTAC,"1.09 fold enrichment (6-mer frequency, TF over GST control)"
3,CTGGAC,"1.22 fold enrichment (6-mer frequency, TF over GST control)"
4,TGCCTT,"1.52 fold enrichment (6-mer frequency, TF over GST control)"
5,ATGGGC,"1.3 fold enrichment (6-mer frequency, TF over GST control)"
6,CACACA,"1.22 fold enrichment (6-mer frequency, TF over GST control)"
7,TCCCTG,"1.28 fold enrichment (6-mer frequency, TF over GST control)"
8,ACCCTC,"1.08 fold enrichment (6-mer frequency, TF over GST control)"
9,ACTCCC,"1.19 fold enrichment (6-mer frequency, TF over GST control)"
10,CCGATC,"1.13 fold enrichment (6-mer frequency, TF over GST control)"
11,GTTTTG,"1.16 fold enrichment (6-mer frequency, TF over GST control)"
12,AACAAG,"1.18 fold enrichment (6-mer frequency, TF over GST control)"
13,TGGCAG,"1.12 fold enrichment (6-mer frequency, TF over GST control)"
14,CTTCTA,"1.35 fold enrichment (6-mer frequency, TF over GST control)"
15,AAGAAT,"1.15 fold enrichment (6-mer frequency, TF over GST control)"
16,GTAATC,"1.12 fold enrichment (6-mer frequency, TF over GST control)"
17,GTCTCT,"1.35 fold enrichment (6-mer frequency, TF over GST control)"
18,ATTTGT,"1.35 fold enrichment (6-mer frequency, TF over GST control)"
19,GTAGCA,"1.04 fold enrichment (6-mer frequency, TF over GST control)"
20,TTGCTA,"1.35 fold enrichment (6-mer frequency, TF over GST control)"

row,Sequence,binding signal
1,GACATC,"1.27 fold enrichment (6-mer frequency, TF over GST control)"
2,CACTTG,"1.22 fold enrichment (6-mer frequency, TF over GST control)"
3,TGACAC,"1.22 fold enrichment (6-mer frequency, TF over GST control)"
4,CGCCGC,"1.18 fold enrichment (6-mer frequency, TF over GST control)"
5,GTCCTT,"1.29 fold enrichment (6-mer frequency, TF over GST control)"
6,GATGTC,"1.31 fold enrichment (6-mer frequency, TF over GST control)"
7,GCAACT,"1.17 fold enrichment (6-mer frequency, TF over GST control)"
8,TACGTC,"1.27 fold enrichment (6-mer frequency, TF over GST control)"
9,TAACTT,"1.47 fold enrichment (6-mer frequency, TF over GST control)"
10,ATCCAC,"1.05 fold enrichment (6-mer frequency, TF over GST control)"
11,AGTTCC,"2.15 fold enrichment (6-mer frequency, TF over GST control)"
12,TCTGTT,"1.32 fold enrichment (6-mer frequency, TF over GST control)"
13,ACATTG,"1.18 fold enrichment (6-mer frequency, TF over GST control)"
14,CCGAGC,"1.1 fold enrichment (6-mer frequency, TF over GST control)"
15,CCGGAC,"1.48 fold enrichment (6-mer frequency, TF over GST control)"
16,CCCCAC,"1.28 fold enrichment (6-mer frequency, TF over GST control)"
17,TCCCAA,"1.23 fold enrichment (6-mer frequency, TF over GST control)"
18,AAGTAG,"1.16 fold enrichment (6-mer frequency, TF over GST control)"
19,CTTTAG,"1.23 fold enrichment (6-mer frequency, TF over GST control)"

# Target: T3, ETS2 (Homo sapiens, UniProt P15036 1-469)
# T3 sequence: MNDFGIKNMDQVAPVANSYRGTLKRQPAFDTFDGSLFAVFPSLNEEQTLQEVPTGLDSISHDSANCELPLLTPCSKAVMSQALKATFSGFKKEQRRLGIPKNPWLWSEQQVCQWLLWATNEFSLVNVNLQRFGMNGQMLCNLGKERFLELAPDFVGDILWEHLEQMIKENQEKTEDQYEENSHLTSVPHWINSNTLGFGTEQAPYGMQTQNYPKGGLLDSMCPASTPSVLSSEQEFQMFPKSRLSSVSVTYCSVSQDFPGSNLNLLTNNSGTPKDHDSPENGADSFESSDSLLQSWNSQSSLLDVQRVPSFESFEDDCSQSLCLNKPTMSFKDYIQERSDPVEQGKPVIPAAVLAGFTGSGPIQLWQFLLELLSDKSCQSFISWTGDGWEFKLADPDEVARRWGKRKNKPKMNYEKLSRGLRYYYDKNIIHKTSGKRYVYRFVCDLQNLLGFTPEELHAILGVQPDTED
# Assay: as above
# Settings: protein: recombinant; tags: N-terminal GST; dsDNA, one strand shown
# How it was run: as §1
row,Sequence,binding signal
1,AACACG,"1.25 fold enrichment (6-mer frequency, TF over GST control)"
2,ACTTAC,"1.14 fold enrichment (6-mer frequency, TF over GST control)"
3,CTGGAC,"1.07 fold enrichment (6-mer frequency, TF over GST control)"
4,TGCCTT,"1.38 fold enrichment (6-mer frequency, TF over GST control)"
5,ATGGGC,"1.28 fold enrichment (6-mer frequency, TF over GST control)"
6,CACACA,"1.14 fold enrichment (6-mer frequency, TF over GST control)"
7,TCCCTG,"1.21 fold enrichment (6-mer frequency, TF over GST control)"
8,ACCCTC,"1.19 fold enrichment (6-mer frequency, TF over GST control)"
9,ACTCCC,"1.27 fold enrichment (6-mer frequency, TF over GST control)"
10,CCGATC,"1.18 fold enrichment (6-mer frequency, TF over GST control)"
11,GTTTTG,"1.1 fold enrichment (6-mer frequency, TF over GST control)"
12,AACAAG,"1.06 fold enrichment (6-mer frequency, TF over GST control)"
13,TGGCAG,"1.05 fold enrichment (6-mer frequency, TF over GST control)"
14,CTTCTA,"1.53 fold enrichment (6-mer frequency, TF over GST control)"
15,AAGAAT,"1.11 fold enrichment (6-mer frequency, TF over GST control)"
16,GTAATC,"1.16 fold enrichment (6-mer frequency, TF over GST control)"
17,GTCTCT,"1.32 fold enrichment (6-mer frequency, TF over GST control)"
18,ATTTGT,"1.36 fold enrichment (6-mer frequency, TF over GST control)"
19,GTAGCA,"1.02 fold enrichment (6-mer frequency, TF over GST control)"
20,TTGCTA,"1.33 fold enrichment (6-mer frequency, TF over GST control)"

row,Sequence,binding signal
1,GACATC,"1.31 fold enrichment (6-mer frequency, TF over GST control)"
2,CACTTG,"1.32 fold enrichment (6-mer frequency, TF over GST control)"
3,TGACAC,"1.24 fold enrichment (6-mer frequency, TF over GST control)"
4,CGCCGC,"1.2 fold enrichment (6-mer frequency, TF over GST control)"
5,GTCCTT,"1.28 fold enrichment (6-mer frequency, TF over GST control)"
6,GATGTC,"1.33 fold enrichment (6-mer frequency, TF over GST control)"
7,GCAACT,"1.16 fold enrichment (6-mer frequency, TF over GST control)"
8,TACGTC,"1.2 fold enrichment (6-mer frequency, TF over GST control)"
9,TAACTT,"1.38 fold enrichment (6-mer frequency, TF over GST control)"
10,ATCCAC,"1.2 fold enrichment (6-mer frequency, TF over GST control)"
11,AGTTCC,"2.17 fold enrichment (6-mer frequency, TF over GST control)"
12,TCTGTT,"1.48 fold enrichment (6-mer frequency, TF over GST control)"
13,ACATTG,"1.17 fold enrichment (6-mer frequency, TF over GST control)"
14,CCGAGC,"1.17 fold enrichment (6-mer frequency, TF over GST control)"
15,CCGGAC,"1.52 fold enrichment (6-mer frequency, TF over GST control)"
16,CCCCAC,"1.22 fold enrichment (6-mer frequency, TF over GST control)"
17,TCCCAA,"1.12 fold enrichment (6-mer frequency, TF over GST control)"
18,AAGTAG,"1.31 fold enrichment (6-mer frequency, TF over GST control)"
19,CTTTAG,"1.17 fold enrichment (6-mer frequency, TF over GST control)"
